According to PubChem BioAssay AID686978 (National Center for Advancing Translational Sciences (NCATS), 2013):
Among all 420,000 compounds or so, about 64,000 (15%) were called active. Inconclusive results (about 27%) are left out. Calls come from the whole dose curve; as a rule, active = well fitted inhibition curve with a large enough effect; inconclusive = small, poorly fitted or top-dose-only effect; inactive = flat fitted curve, though single readings scatter. Only a sample is shown. Where a call stands in place of a potency, no number is given.
Potency is the fitted concentration of half-maximal effect.

Experiment: qHTS for Inhibitors of human tyrosyl-DNA phosphodiesterase 1 (TDP1): qHTS in cells in absence of CPT; note: nearly all actives have a fitted effect of over 55% in size
Conditions: DT40 Tdp1-/- hTDP1 cells, no CPT, ATP luminescence, 48 h; activity change, negative = growth inhibition: at 46.2 µM (top of the series)
Method in brief: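 Cells were dispensed at 400 per well, compounds added by pin tool, plates incubated ≥48 hr at 37 °C, then CellTiter-Glo added for 30 min at room temperature before luminescence reading. Line: DT40 Tdp1-/- complemented with hTDP1; camptothecin omitted.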
For `CC(=O)OCCN(CCCn1c(-c2ccncc2)nc2ccccc21)c1nc(-c2ccc(C)cc2)cs1`, the Potency was “inactive”.
In the case of `COc1ccc(CNC(=O)CCN2C(=O)c3ccccc3C2=O)cc1`, the Potency is reported as “inactive”.
With `O=S(=O)(Nc1ccccc1N1CCOCC1)c1ccc(Cl)s1` the Potency was “inactive”.
For `CC(=O)c1ccc[n+](C(C)CCC(C)[n+]2cccc(C(C)=O)c2)c1` (configuration not stated), the Potency was “inactive”.
With `O=C(Nc1ccc(-n2ccnc2P(=O)(O)c2ccccc2)cc1)c1ccccc1Br` the Potency was “inactive”.
With `CC(=O)c1cnn(-c2cc(Oc3ccc(F)cc3)ncn2)c1C` the Potency was “inactive”.
With `CC(=O)c1ccc(NS(=O)(=O)c2ccc(-c3cc(C)no3)s2)cc1` the Potency was “inactive”.
For `CCNC(=O)COC(=O)/C=C/c1c(C)nn(Cc2cccc(OC)c2)c1Cl`, the Potency was “inactive”.
With `O=C(Nc1ccccc1C(=O)NCC1CCCO1)c1ccccc1F` (configuration not stated) the Potency was “inactive”.
In the case of `O=C(CCN1C(=O)c2ccccc2C1=O)NNC(=O)c1ccc(Cl)cc1Cl`, the Potency is reported as “inactive”.
In the case of `COc1cccc(C(=O)n2ccc(-c3cccs3)n2)c1`, the Potency is reported as “inactive”.
In the case of `CCc1ccccc1NC1c2ccccc2C(=O)N1c1cccnc1` (configuration not stated), the Potency is reported as “inactive”.
For `COCc1ccc(CN2CCC(Oc3ccc(C(=O)NCc4ccccn4)cc3)CC2)o1`, the Potency was “inactive”.
With `COc1ccc(/C=N/Nc2nc3ccccc3o2)cc1OC` the Potency was “inactive”.
For `O=C(C1=C[C@H](c2coc3ccccc3c2=O)C[C@H](OCc2ccc(CO)cc2)O1)N1CCN(Cc2ccccc2)CC1`, the Potency was 18.4 µM (active).
In the case of `COc1ccccc1CNc1ncncc1-c1cccnc1`, the Potency is reported as “inactive”.
With `COc1ccc(CCn2ccc(O)c(Cc3ccc(Cl)cc3Cl)c2=O)cc1OC` the Potency was “inactive”.
With `CCOC(=O)N1CCC(NC(=O)CCc2ccccc2)CC1` the Potency was “inactive”.
In the case of `O=C(Nc1ccc(OC(F)(F)F)cc1)c1cc2c(=O)n3ccccc3nc2s1`, the Potency is reported as “inactive”.
With `CN(Cc1ccccc1)c1ccc(/C=C/c2ccnc3ccccc23)cc1` the Potency was 12.6 µM (active).
In the case of `COc1ccc2nc(Nc3nc(-c4cc5ccccc5oc4=O)cs3)sc2c1`, the Potency is reported as 11.6 µM (active).
In the case of `COc1cc(N=Cc2c(O)c3ccccc3oc2=O)c(OC)cc1Cl`, the Potency is reported as “inactive”.
With `Cc1cc(C)n(-c2cc(Oc3ccccc3)ncn2)n1` the Potency was “inactive”.
In the case of `CCCCCCc1cc2cc(-c3nnc(-c4ccccc4)o3)c(=O)oc2cc1O`, the Potency is reported as 20.6 µM (active).
For `CC(NC(=O)Nc1ccccc1)C(c1cccs1)N1CCN(c2ccccc2)CC1` (configuration not stated), the Potency was 23.1 µM (active).
With `COc1ccccc1CCC(=O)NNC(=O)c1ccncc1` the Potency was “inactive”.
With `COC(=O)[C@@]12C[C@@H](CC(=O)N3CCC(c4ccccc4)CC3)C(=O)N(Cc3ccccc3)C1=CCC(C)(C)C2` the Potency was 14.6 µM (active).
In the case of `Cc1cccc(C)c1NC(=O)CNC(=O)c1ccc2c(c1)OCCO2`, the Potency is reported as “inactive”.
For `COc1ccc(NC(=O)/C(N=Nc2cccc(S(=O)(=O)Nc3ccc(SC(F)F)cc3)c2)=C(\C)O)cc1`, the Potency was “inactive”.
In the case of `Cc1ccc([C@@H]2CC(=O)[C@@H]3CN(S(=O)(=O)c4ccc(C)cc4)[C@H](c4ccccc4F)C[C@@H]3N2S(=O)(=O)c2ccc(Cl)cc2)cc1`, the Potency is reported as “inactive”.
For `COc1ccc(CCNS(=O)(=O)c2cccc([N+](=O)[O-])c2)cc1`, the Potency was “inactive”.
With `COc1ccccc1NC(=O)c1sc2nc(C)c(C(=O)Nc3ccc(Cl)cc3)c(-c3ccc(Br)cc3)c2c1N` the Potency was 16.4 µM (active).
With `O=C(COC(=O)c1ccc(F)cc1F)Nc1ncccn1` the Potency was “inactive”.
For `Cc1ccc(Cl)cc1NC(=O)c1ccccn1`, the Potency was “inactive”.
For `CS(=O)(=O)N1CCN(c2cccc(Cl)n2)CC1`, the Potency was “inactive”.
In the case of `Cc1nn(CC(=O)NCC2CCCO2)c(=O)c2cc3ccccc3n12` (configuration not stated), the Potency is reported as “inactive”.
In the case of `Clc1cccc(Cl)c1Cn1nnc(-c2cccs2)n1`, the Potency is reported as “inactive”.
In the case of `COc1ccc(NC(=O)NN2CCN(C)CC2)c(OC)c1`, the Potency is reported as “inactive”.
In the case of `COc1ccc2nc(N3CCCC(O)C3)c(C#N)cc2c1` (configuration not stated), the Potency is reported as “inactive”.
In the case of `N#C/C(=C/c1ccc(-c2ccccc2[N+](=O)[O-])o1)C(=O)NCCN1CCCCC1`, the Potency is reported as “inactive”.
For `Cc1csc[n+]1CCC1CCCCC1`, the Potency was 10 µM (active).
For `CC1CCN(C(=O)CCc2nnc3ccc(NCc4ccco4)nn23)CC1`, the Potency was “inactive”.
In the case of `O=C(c1cccc(S(=O)(=O)Nc2ccccc2Cl)c1)N1CCN(C(=O)c2ccco2)CC1`, the Potency is reported as “inactive”.
For `Cc1ccc(Nc2c3c(nc4ccccc24)CCC3)cc1`, the Potency was 18.4 µM (active).
With `CC(C)CC(=O)N1CCN(Cc2cccc(Cl)c2)CC1` the Potency was “inactive”.
With `CN(C(=O)c1cccc(NC(=O)Cc2ccc(NC(=O)C3CCCN(C(=O)C4CC4)C3)cc2)c1)C1CC1` (configuration not stated) the Potency was “inactive”.
In the case of `CC1(C)OC(=O)C2=C(C[C@@H](C3CC3)O[C@H]2c2ccc(Cl)cc2)O1`, the Potency is reported as “inactive”.
In the case of `Cc1ccc(S(=O)(=O)NC2(C(F)(F)F)NC(=O)N(CCc3ccccc3)C2=O)cc1` (configuration not stated), the Potency is reported as “inactive”.
With `CC(C)NC(=S)Nc1cccc2cnccc12` the Potency was “inactive”.
For `CCCCN1C(=S)NC[C@@H]1C(C)CC` (some centres not stated), the Potency was “inactive”.
With `COc1ccc(-n2c(=O)c(-c3cn(C)c4ccccc34)nc3cnc(OC)nc32)cc1` the Potency was “inactive”.
With `O=C(O)CCSc1nnc(-c2ccccc2)n1-c1ccccc1` the Potency was “inactive”.
